From PubChem
M1 ag parental – nonselective activator or artifact in parental CHO-K1 cells; Fluo-8 calcium fluorescence; scaled to maximal ATP response, vehicle zero; activation, % at 3 µM; actives 0.48% (n = 360,000); in the data active = activation above about 15%;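 note: untransfected CHO-K1 host cells lacking M1 receptor as counterscreen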
CHO-K1 Ca antag – nonselective inhibitor or artifact in parental CHO-K1 cells; ATP-induced calcium, Fluo-8 fluorescence; inhibition, % at 3 µM; actives 0.6% (n = 360,000);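 active = inhibition above a per-plate cutoff, the plate's mean sample inhibition plus 3 SD, cut at about 24% in these data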
CHO-K1 Ca PAM – counter-screen for M1 PAMs: effect in parental CHO-K1 cells; ATP EC20, Fluo-8 calcium fluorescence; 0% at ATP EC20, 100% at ATP max; activation, % at 3 µM; actives 0.02% (n = 360,000); AID 602247;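 active = activation above the run cutoff, the mean activation of all test compounds plus 3 SD, cut at about 40% in these data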;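 note: peak over basal fluorescence ratio in a 140 s read after ATP addition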
M1 antag – antagonists of human M1 muscarinic receptor | P11229 | CHO-K1 hM1, Fluo-8 calcium fluorescence, ACh EC80 antagonist | inhibition, % at 3 µM | actives 1.3% (n = 360,000) | AID 588852;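 active = percent inhibition above its own plate's cutoff, namely the mean of that plate's compound wells plus 3 SD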;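 note: peak over basal fluorescence ratio during 140 s after agonist addition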
Target sequence (P11229 whole entry, looked up): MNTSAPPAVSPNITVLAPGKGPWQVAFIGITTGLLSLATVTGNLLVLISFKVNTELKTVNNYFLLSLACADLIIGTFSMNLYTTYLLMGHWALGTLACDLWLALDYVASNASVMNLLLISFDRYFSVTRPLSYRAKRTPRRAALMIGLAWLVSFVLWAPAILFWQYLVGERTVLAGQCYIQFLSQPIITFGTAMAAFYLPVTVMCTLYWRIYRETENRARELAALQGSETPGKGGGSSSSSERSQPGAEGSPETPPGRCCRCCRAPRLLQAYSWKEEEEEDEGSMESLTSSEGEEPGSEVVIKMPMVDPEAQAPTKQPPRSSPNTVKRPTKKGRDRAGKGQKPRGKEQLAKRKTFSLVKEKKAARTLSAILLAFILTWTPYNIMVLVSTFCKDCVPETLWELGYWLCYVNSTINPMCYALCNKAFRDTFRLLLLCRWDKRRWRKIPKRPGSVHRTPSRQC
M1 ag – human M1 muscarinic receptor agonism; P11229; actives 0.33% (n = 360,000); activation, % at 3 µM; CHO-K1 hM1, Fluo-8 calcium fluorescence, agonist mode; 0% DMSO, 100% acetylcholine EC100;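 active = activation above the run's mean compound activation plus 3 SD, cut at about 16% in these data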;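 note: peak over basal fluorescence ratio within a 140 s kinetic read after compound addition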
M1 PAM – human CHRM1 positive allosteric modulation; P11229; CHO-K1 hM1, Fluo-8 calcium fluorescence, ACh EC20; 0% = ACh EC20, 100% = maximal ACh; activation, % at 3 µM; actives 0.088% (n = 360,000); in the data active = activation above about 19%, passing the limit was not always enough
Of the large screens only hits and unclear results are named; the others gave an inactive call. A selection: hits, their analogues and other compounds. The true share with any hit is near 2.4%.

CCCCCCCCCC[n+]1cccc(C(=O)N(CC)CC)c1	M1 antag 42
O=C(CCCc1nc2ccccc2s1)NNC(=O)CCN1CCN(Cc2ccccc2)CC1	M1 ag 17.3
CCn1c(COc2ccc(C)cc2)nnc1SCc1ccc(C#N)cc1	none
CCC(=O)Oc1ccc(NC(=O)c2ccco2)cc1	none
COc1ccc(CN(Cc2ccccn2)S(=O)(=O)c2ccc(-n3cnnn3)cc2)cc1	CHO-K1 Ca antag 40
CCN(CC)c1ccc(/C=C/C(=O)c2ccc(Br)cc2)cc1	M1 ag parental 111, CHO-K1 Ca antag 73, M1 antag 79, M1 ag 171
O=C(COC(=O)C1=COCCO1)Nc1cc(Cl)c(Cl)cc1Cl	none
Cc1nnsc1C(=O)NC1CCCc2c1cnn2-c1ccc(F)cc1F (centres undefined)	M1 antag 31
O=C(CSc1nc2nn(-c3ccccc3)c(=O)c-2c2n1CCCCC2)Nc1ccc(OC(F)F)cc1	none
Cc1ccc(NC(=O)COC(=O)c2cccc(C)c2[N+](=O)[O-])cc1S(=O)(=O)N1CCCCC1	M1 antag 28
Cn1c(SCC(=O)Nc2ccccc2)nc2c([nH]c3ccccc32)c1=O	M1 antag 35
CCCSc1ccc([C@H]2N[C@@](C)(C(=O)OC)[C@H]3C(=O)N(C)C(=O)[C@@H]23)cc1	none
COC(=O)c1[nH]c2cccc(OC)c2c1NC(=O)CN(C)CC1OCCO1	CHO-K1 Ca antag 24
Nc1nonc1-n1nnc(C(=O)N/N=C/c2ccco2)c1-c1ccccc1	M1 ag 22
CCn1c(SCC(=O)NCc2ccccc2)nc2c(c1=O)SC(C)C2 (centres undefined)	CHO-K1 Ca antag 32.4
Cc1ccc2oc(NC(=O)N3CCOCC3)cc(=O)c2c1	CHO-K1 Ca antag 31.2
CCOC(=O)c1sc(NC(=O)CSc2nc(C)cc(C)n2)c(C#N)c1C	none
Cc1ccc(S(=O)(=O)N2CCN(C(=O)COC(=O)CCOc3ccc(C(C)(C)C)cc3)CC2)cc1	M1 antag 34
CC1CC(C)CN(S(=O)(=O)c2ccc(C(=O)N3CCOCC3)cc2)C1 (centres undefined)	none
Cc1c(Br)c([N+](=O)[O-])nn1C(C)C(=O)NCc1ccco1 (centres undefined)	none
O=C(Nc1ccc(Oc2ccccc2)nc1)[C@H]1O[C@@H](n2ccc(=O)[nH]c2=O)[C@H](O)[C@@H]1O	none
CCNC(=S)Nc1cc(-c2ccc(Cl)cc2)[nH]n1	none
COC(=O)CCCCC(=O)OC	none
O=C(CNC(=O)c1ccccc1)OCCCOC(=O)CNC(=O)c1ccccc1	none
O=C(Nc1ccncc1)c1ccccc1F	none
C=CC[C@@H](CC(=O)N[C@H](CO)Cc1ccccc1)C(=O)N[C@@H](COC(=O)[C@@H](CC=C)CC(=O)OC(C)(C)C)Cc1ccccc1	none
O=C1C(Cl)=C(Nc2ccccc2O)C(=O)N1CCc1ccccc1	none
CC1CCN(C(=O)CNC(=O)c2ccc(Cl)cc2Cl)CC1	CHO-K1 Ca antag 31, M1 PAM 22
O=C(O)CSc1cn(Cc2ccccc2)c2ccccc12	none
O=C(NCc1ccco1)C(=O)NCC1OCCN1S(=O)(=O)c1cc(F)ccc1F (centres undefined)	M1 ag 16
Cc1ccc(NC(=S)NC(=O)c2ccc(-c3ccc(Cl)cc3)o2)c(O)c1	none
CCn1nc(C)c(CN2CCCC(C(=O)c3cccc(OC(C)C)c3)C2)c1C (centres undefined)	M1 antag 95
OCCNCc1cc(Br)ccc1OCc1ccc(Cl)cc1	M1 ag 23
CCOC(=O)C1CCCN(CCC(=O)Nc2ccc(Br)c(C)c2)C1 (centres undefined)	M1 ag 24
Cc1cccc(S(=O)(=O)NC2CCCCCCC2)c1	none
COc1ccc(C(=O)NC2CCCc3c2cnn3-c2ccc(C)c(C)c2)c(OC)c1OC (centres undefined)	none
N#C/C(=C/c1ccc(-c2ccc(S(N)(=O)=O)cc2)o1)c1nc2ccccc2s1	M1 ag parental 30, CHO-K1 Ca antag 41, M1 antag 60, M1 ag 54
N#CCC(=O)N/N=C/c1cc([N+](=O)[O-])ccc1N1CCOCC1	CHO-K1 Ca antag 26
CCO[C@H]1OC(C(=O)NCc2ccccc2)=C[C@@H](c2ccc3c(c2)OCO3)[C@@H]1CCCO	M1 ag 18
CC1(C(=O)NCc2ccco2)Cc2c(-c3cccc(C(N)=O)c3)ccnc2O1 (centres undefined)	none
O=C(c1ccccc1)c1ccc(OCCCN2CCCCC2)cc1	M1 antag 34.0
CCN1CCN(c2ccc(NC(=O)c3cccc(S(=O)(=O)N4CCCC4)c3)cc2)CC1	M1 antag 74.3
OC(COCC1CC=CCC1)Cn1cnc2ccccc21 (centres undefined)	M1 PAM 23.7
CCN(CC)c1ccc2cc(C=O)c(=O)oc2c1	M1 ag parental 26, M1 ag 53
CC(=O)Nc1ccc(Nc2c3c4c(cccc4n(C)c2=O)C(=O)c2ccccc2-3)cc1	none
CCCc1cc(=O)n2nc(N3CCC(C(=O)Nc4cccc(C(C)=O)c4)CC3)sc2n1	none
COc1ccccc1CCNC(C)CCc1ccc(O)cc1 (centres undefined)	none
N=c1sccn1CC(=O)Nc1ccc(S(N)(=O)=O)cc1	none
Cc1cc(NC(=O)CSc2cc(Cl)ccc2Cl)n(-c2ccccc2)n1	CHO-K1 Ca antag 25
Cn1c(=O)c2c(nc(SCCN3CCCCC3)n2Cc2ccccc2)n(C)c1=O	M1 antag 39
CCOc1ccc(NC(=O)CN(C)C(=O)c2cccnc2Sc2ccc(C)c(C)c2)cc1OCC	none
CSc1ccc(C2=C/C(=C3/SC(=S)NC3=O)c3ccccc3O2)cc1	none
COc1ccc(S(=O)Cc2ccc(C(=O)NCc3cccc(OC)c3)o2)cc1 (centres undefined)	none
CC1(C(=O)NS(=O)(=O)Cc2ccccc2C(F)(F)F)CCN1C(=O)Cc1cccs1 (centres undefined)	none
COC(=O)c1ccc(NC(=O)c2ccc3nccnc3c2)cc1	none
O=C(NCCc1ccccc1)c1ccc(NC(=O)c2cccnc2)cc1	none
O=C(/C=C/c1cccs1)Nc1cccc(NC(=O)/C=C/c2cccs2)n1	M1 antag 46.7
CCCCCCCCCCCCCCCC[N+](C)(C)Cc1ccc(F)cc1	M1 antag 43.8
CN(Cc1ccccc1)C(=S)Nc1ccc(OC(F)F)cc1	none
CCOC(=O)c1sc(NC(=O)CSc2ncn[nH]2)c(C#N)c1C	M1 ag parental 18
c1ccc(COc2ccc(OCCCNC3CCCC3)cc2)cc1	M1 antag 28.7
O=C(c1ccc(OC2CCN(CCCc3ccccc3)CC2)cc1)N1CCCC1	M1 antag 42
CC(C)(C)NC(=O)COC(=O)c1ccc2c(c1)C(=O)N(Cc1ccco1)C2=O	none
